Molecules are shown by their SMILES. Hit rate of the full screen: of about 16,000 compounds, about 5,100 (32%) were called active. About 25% were inconclusive and are not listed. The list shows a part of the results. Values without a mark were called inactive. Calls come from the whole dose curve; as a rule, active = well fitted curve in the direction sought with a large enough effect; inconclusive = small, poorly fitted or top-dose-only effect, or effect the other way; inactive = no such curve, though single readings can be large or run the other way.
% is set by controls: 0 for no effect and ±100 for the full control effect.

Chain of Cytochrome P450 3A4 (Homo sapiens) (P08684 whole entry, looked up): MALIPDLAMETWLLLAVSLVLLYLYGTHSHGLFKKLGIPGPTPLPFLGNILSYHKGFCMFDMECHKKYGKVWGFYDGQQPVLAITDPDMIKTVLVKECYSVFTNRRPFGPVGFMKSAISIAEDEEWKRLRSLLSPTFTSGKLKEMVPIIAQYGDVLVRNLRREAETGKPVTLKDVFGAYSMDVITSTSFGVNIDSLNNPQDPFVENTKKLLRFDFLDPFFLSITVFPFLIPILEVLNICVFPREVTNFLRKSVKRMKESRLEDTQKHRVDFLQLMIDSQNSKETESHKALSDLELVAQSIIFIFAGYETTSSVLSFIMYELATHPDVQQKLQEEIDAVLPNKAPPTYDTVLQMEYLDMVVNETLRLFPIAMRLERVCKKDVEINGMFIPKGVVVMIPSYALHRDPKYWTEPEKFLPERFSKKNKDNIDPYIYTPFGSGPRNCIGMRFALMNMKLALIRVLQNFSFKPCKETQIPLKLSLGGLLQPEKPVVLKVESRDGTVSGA

This assay addresses Cytochrome P450 3A4 (Homo sapiens) (UniProt P08684). Nature of the assay: Cytochrome panel assay with activity outcomes. The conditions noted are these: recombinant CYP, pro-luciferin dealkylation, luminescence, p450-cyp3a4; series mostly up to 57.1 µM.
Consider `O=C(CN(Cc1ccccc1)S(=O)(=O)c1ccc2c(c1)OCCO2)N/N=C/c1ccc(F)cc1`, for which the activity, negative = inhibition is 0.145% [at 2.29 µM].
A word on the AC50: it is the concentration at which the activity in the assay is half-maximal. In the case of `CNc1nc(-c2cccc(NS(C)(=O)=O)c2)nc2ccccc12`, the half-maximal activity concentration (AC50) is 10 µM (active).
For the compound `Cc1ccc(NC(=O)CSCC(=O)Nc2ccc(N3CCOCC3)c(Cl)c2)cc1`, the AC50 was 3.55 µM (active).
For `O=C(c1cnccn1)N1CCC2(CCCN(Cc3nccs3)C2)CC1`, the AC50 was 12.6 µM (active).
In the case of `Nc1nc(NCCc2ccc(O)cc2)nc2nc(-c3ccco3)nn12`, the AC50 was 15.8 µM (active).
As to `Cc1onc(C(=O)/C=C/N(C)C)c1C(=O)Nc1nccs1`, the AC50 entry is “inactive”.
For the compound `O=C(Cn1c(=O)n(Cc2ccco2)c(=O)c2c3c(sc21)CCCCC3)c1ccccc1`, the AC50 was 14.1 µM (active).
`O[C@H](CNc1ccccn1)c1ccccc1`: the activity, negative = inhibition was -27.1% [at 11.4 µM].
In the case of `CC1=C(C(N)=O)C(c2ccccn2)n2nc(SCc3ccccc3Cl)nc2N1` (configuration not stated), the AC50 is 6.31 µM (active).
On to `Cc1ccccc1NC(=O)C(C)c1cccc(C(=O)c2ccccc2)c1` (configuration not stated), for which the AC50 was 7.94 µM (active).
Regarding `O=c1cnc2cnc(N3CCNCC3)nc2n1Cc1ccc(F)cc1`, the AC50 is 7.94 µM (active).
As for `CN1CCC(=C2c3ccccc3C=Cc3ccccc32)CC1`, the AC50 entry was “inactive”.
On the same count and under the same terms, under `O=C(O)c1cc2cc(OCc3ccccc3)ccc2[nH]1` stands “inactive”; under `COc1cccc(-c2cncnc2NCCc2c[nH]c3ccc(OC)cc23)c1`, 0.501 µM (active); under `O=C(CCS(=O)(=O)c1cccc2nsnc12)NC1CCCCC1`, 5.01 µM (active).
With `CC(=O)c1c(O)c(C)c(-c2ccccc2)n(-c2ccccc2)c1=O`, the AC50 entry was “inactive”.
`CN(C)CCn1nnnc1SCC1=C(C(=O)O)N2C(=O)[C@@H](NC(=O)Cc3csc(N)n3)[C@@H]2SC1`: the activity, negative = inhibition was -0.668% [at 25.6 µM].
With `Cc1ccnc(NCn2nnc3ccccc32)c1`, the AC50 entry is “inactive”.
Regarding `C#CCCCO/N=C1/[C@H]2O[C@@H]2[C@@H](O)[C@H]2[C@H]1CCn1c(=O)n(Cc3cc4c(cc3Cl)OCO4)c(=O)n12`, the activity, negative = inhibition is -10.8% [at 11.4 µM].
For the compound `COC1=C(OC)C(=O)c2ccccc2C1=O`, the concentration at half-maximal activity (AC50) is 20 µM (active).
Consider `C[n+]1cccc(CNC(=O)/C=N/O)c1`, for which the AC50 entry is “inactive”.
On to `c1ccc2c(CSc3nnc(-c4ccncc4)o3)cccc2c1`, for which the AC50 was 15.8 µM (active).
As for `CC(N)=NCc1cccc(CN)c1`, the AC50 entry is “inactive”.
On to `Oc1ccccc1C1Nc2cccc3cccc(c23)N1`, for which the AC50 entry is “inactive”.
Regarding `O=P(O)(CCP(=O)(O)c1ccccc1)c1ccccc1`, the activity, negative = inhibition was -3.78% [at 11.4 µM].
Consider `C[C@@H]1O[C@H](O[C@@H]2[C@H](C)O[C@H](O[C@@H]3[C@H](C)O[C@H](O[C@H]4CC[C@]5(C)[C@@H](CC[C@@H]6[C@H]5C[C@@H](O)[C@]5(C)[C@@H](C7=CC(=O)OC7)CC[C@]65O)C4)C[C@@H]3O)C[C@@H]2O)C[C@H](O)[C@@H]1O`, for which the AC50 entry was “inactive”.
As for `COc1ccccc1-c1nccc(NC2CCNCC2)n1`, the AC50 entry was “inactive”.
On to `CS(=O)(=O)N1CCC2(CC1)CN(c1ccc(-c3ccccc3)cc1)C2`, for which the AC50 entry is “inactive”.
The same measure, in the same setting: under `CCn1c(SCC(=O)c2ccc(OC)cc2)nnc1C1CC1` stands 22.4 µM (active); under `CN(C)c1nc(NCc2ccccc2)nc(N/N=C/c2ccc(Cl)cc2Cl)n1`, 2.24 µM (active); under `CCC(C)NC(=O)Cn1cnc2sc(C)cc2c1=O` (configuration not stated), “inactive”.
As to `Cc1ccc(C(=O)Nc2c(C#N)c(C)c(C)n2Cc2ccccc2)cc1`, the concentration at half-maximal activity (AC50) is 10 µM (active).
As for `CC(=O)N1CC2(CC2)CC1c1ccccc1` (configuration not stated), the AC50 entry is “inactive”.
On the same count and under the same terms, then `COc1ccccc1CN1CCC2(CC1)CCN(S(C)(=O)=O)CC2`, with “inactive”.
Turning to `CN(C)c1ncc2nc(-c3cccs3)c(=O)n(C[C@H]3CCCO3)c2n1`, the concentration at half-maximal activity (AC50) was 25.1 µM (active).
On to `Cc1cccc(CNc2cc(-c3ccccc3CN(C)C)ncn2)c1`, for which the AC50 is 15.8 µM (active).
Take `C[C@H]1NC(=O)NC1=O`: the AC50 result is “inactive”.
With `CC(C)(C)NCC[C@@H](O)c1cc(C(F)(F)F)nc2c(C(F)(F)F)cccc12`, the activity, negative = inhibition is -13.6% [at 11.4 µM].
With `CC(C)=C1C(=O)NN(c2ccc(F)c(Cl)c2)C1=O`, the activity, negative = inhibition was -12.4% [at 11.4 µM].
Turning to `Cc1c(C(=O)O)nc(/C=C\C(=O)O)[nH]c1=O`, the activity, negative = inhibition was -3.36% [at 11.4 µM].
Turning to `CCOC(=O)C(NC(C)=O)C(=O)O` (configuration not stated), the AC50 entry was “inactive”.
On to `CCC(=O)n1nc(-c2ccc(OC)cc2)nc1N`, for which the AC50 entry was “inactive”.
Turning to `CCCS(=O)(=O)N1CCCC(C(=O)NCCCOCC)C1` (configuration not stated), the AC50 result is “inactive”.
With `CCOc1cc(CNc2ccc(OC)cc2)cc(Br)c1OCC(=O)NC(C)(C)C`, the concentration at half-maximal activity (AC50) was 15.8 µM (active).
Still for that read-out and setting: under `ON(CCc1ccncc1)Cc1ccccc1` stands 1 µM (active).
As for `CC(=O)Nc1ccc(OC[C@@H](O)CNC(C)C)cc1`, the AC50 entry was “inactive”.
As to `CCOC(=O)c1ccccc1NC(=O)CSc1cccc[n+]1[O-]`, the AC50 result is “inactive”.
On the same count and under the same terms, then `COc1ccc(-c2cc(C(F)(F)F)nc(NCc3cccnc3)n2)cc1`, with 4.47 µM (active); and `Cc1ccccc1-c1ccc2ncnc(NCc3cccs3)c2c1`, with 3.98 µM (active).
Consider `CCN(CC)CCNC(=O)c1cc(S(C)(=O)=O)ccc1OC`, for which the AC50 result is “inactive”.
On the same count and under the same terms, then `O=C(CCn1nc(-c2ccc(Cl)cc2)c2ccccc2c1=O)NCCN1CCOCC1`, with 7.08 µM (active); and `CCOC(=O)C1=NNC2(c3ccc(Cl)cc3)C(=O)N(c3cc(C)cc(C)c3)C(=O)C12` (configuration not stated), with 2.24 µM (active); and `Nc1ccc(N(c2ccccc2)c2ccc(N)cc2)cc1`, with 1.78 µM (active).
In the case of `COc1cccc(OCC(=O)NN=C2c3ccccc3-c3ccccc32)c1`, the concentration at half-maximal activity (AC50) was 6.31 µM (active).
Still for that read-out and setting: under `Cn1cc(-c2nc3cncnc3n(-c3ccccc3)c2=O)c2ccccc21` stands 10 µM (active); under `c1ccc(Nc2ncnc3ccc(-c4ccc5c(c4)OCO5)cc23)cc1`, 2.51 µM (active).
Still for that read-out and setting: then `COc1ccc(Cl)cc1NC(=O)NCCCl`, with “inactive”.
On to `Cc1ccc(S(=O)(=O)NC(=O)NN2C[C@H]3CCC[C@@H]3C2)cc1`, for which the activity, negative = inhibition was 10.8% [at 25.6 µM].
Turning to `CCCCCCCCCCCCC/C=C\[C@@H](O)[C@H](CO)NC(C)=O`, the AC50 entry is “inactive”.
For the compound `O=C(c1cnccn1)N1CCC[C@@]2(CCN(Cc3cc(C(F)(F)F)cc(C(F)(F)F)c3)C2)C1`, the AC50 is 7.94 µM (active).
Same read-out and setting: under `Cc1cccc(Cc2c(C)nc3nc(SCC(=O)NCc4ccco4)nn3c2C)c1` stands 11.2 µM (active); under `Cc1cnn(-c2cc(N/N=C/c3ccccc3)ncn2)c1`, “inactive”; under `CCCCCCCCN1C(=O)N(C)C(N(O)C(=O)NC)C1(C)C` (configuration not stated), 6.31 µM (active).
On to `COc1cccc(NC(=O)c2oc3ccccc3c2NC(=O)c2ccc3c(c2)OCO3)c1`, for which the AC50 is 1.78 µM (active).
Consider `Cc1cccc(-c2nc(CN3CCCC(C(=O)NC4CCCCC4)C3)c(C)o2)c1` (configuration not stated), for which the AC50 is 3.16 µM (active).
For `C=CCSc1nnc(-c2cc3c(-c4ccccc4)nn(C)c3s2)n1C`, the half-maximal activity concentration (AC50) was 1.58 µM (active).
On to `O=c1cc(CF)[nH]c(=S)[nH]1`, for which the activity, negative = inhibition was -8.49% [at 11.4 µM].
With `CCc1cc2c(NCCO)ncnc2s1`, the AC50 entry was “inactive”.
In the case of `COCCNC(=O)c1cc(-c2cccc(OC)c2)on1`, the AC50 entry was “inactive”.
`O=C1c2ccccc2C(Cc2ccncc2)(Cc2ccncc2)c2ccccc21`: the AC50 is 0.501 µM (active).
Same read-out and setting: under `O=c1[nH]c(=O)n([C@@H]2C[C@H](O)[C@H](CO)O2)cc1I` stands “inactive”.
Consider `COc1cc(C)c(Br)cc1S(=O)(=O)NCc1ccccc1`, for which the AC50 result was “inactive”.
On to `CN(C)CCn1c(C(=O)O)cc2ccccc21`, for which the AC50 result was “inactive”.
As to `CCN1C(=O)[C@H]2[C@H]3[C@H](O)[C@H](O)C/C(=N/O[C@@H]4O[C@H](COC(C)=O)[C@@H](OC(C)=O)[C@H](OC(C)=O)[C@H]4OC(C)=O)[C@@H]3CC[C@@H]2C1=O`, the activity, negative = inhibition is -5.68% [at 11.4 µM].
Same read-out and setting: then `O=C1[C@H]2[C@H]3[C@H](O)[C@H](O)C/C(=N/OCc4ccccc4)[C@H]3CC[C@@H]2C(=O)N1C[C@@H]1CCCO1`, with -11.3% [at 11.4 µM].
As to `CC(C)COCC1CC2(CC(C)(c3csc(N)n3)OC2=O)C(=O)O1` (configuration not stated), the AC50 is 14.1 µM (active).
With `CCC(Sc1nc2n[nH]c(C)c2c(=N)n1-c1cccc(Cl)c1)C(=O)NCCOC` (configuration not stated), the concentration at half-maximal activity (AC50) was 2.82 µM (active).
Regarding `CC1=C(C(=O)N2CCCCCC2)C2(CCC(C)CC2)OC1=O` (configuration not stated), the AC50 was 11.2 µM (active).
As to `Cc1cccc(N2CCN(c3ccc(NC(=O)/C=C(/C(=O)O)c4ccccc4)cc3)CC2)c1`, the activity, negative = inhibition is 0.321% [at 2.29 µM].
As to `O=C(Nc1cccc(OC(=O)c2cccnc2)c1)c1cccnc1`, the activity, negative = inhibition was -4.22% [at 2.29 µM].
Regarding `O=C(CSc1nccn1-c1ccccc1)c1ccc(Cl)cc1`, the AC50 was 10 µM (active).
Still for that read-out and setting: under `COc1ccccc1N1CCN(CCCCNC(=O)c2ccc(-c3ccc(C(C)=O)cc3)cc2)CC1` stands “inactive”; under `c1cncc(CNc2ccnc(-c3ccc4c(c3)OCO4)n2)c1`, 1 µM (active).
Turning to `Cc1cccc(CSCCNC(=O)c2ccc(N(C)S(=O)(=O)c3ccccc3)cc2)c1`, the AC50 was 3.98 µM (active).
Consider `CCOc1nc(NCCc2ccc(OC)c(OC)c2)nc(NC(C)(C)CO)n1`, for which the half-maximal activity concentration (AC50) is 11.2 µM (active).
Consider `CC(C)(C)c1cc(Br)c(O)c(CN(Cc2cc(C(C)(C)C)cc(Br)c2O)C2CCCCC2)c1`, for which the activity, negative = inhibition is -3.9% [at 11.4 µM].
`CCOC(=O)C1=C(C)Nc2ncnn2C1c1cccnc1` (configuration not stated): the AC50 was 11.2 µM (active).
Consider `COc1c(Cl)cc(Cl)cc1CNCCNCC(C)O` (configuration not stated), for which the AC50 entry is “inactive”.
`CC(C)=NO[C@@H](C)c1cn([C@@H]2COC[C@@H]2O)nn1`: the activity, negative = inhibition was -6.38% [at 11.4 µM].
As to `Cn1c[n+](C)cc1/C=N/O`, the AC50 result is “inactive”.
In the case of `Cc1ccccc1C(=O)NC(C)c1ccc2c(c1)CCCC2` (configuration not stated), the AC50 result was “inactive”.
As to `Nc1cccc2cc(S(=O)(=O)Nc3ccc(C(=O)O)cc3)ccc12`, the activity, negative = inhibition was -7.54% [at 11.4 µM].
For `CC(C)CN(CC#N)CC(C)C`, the activity, negative = inhibition is -19.3% [at 11.4 µM].
On to `CC1(C)OCC([C@H](O)C2=CCCCC2=O)CO1`, for which the activity, negative = inhibition was -7.04% [at 11.4 µM].
`CCOC(=O)N1CCN(C(=O)c2cc(-c3ccc(F)cc3)[nH]c2C)CC1`: the AC50 is 11.2 µM (active).
Take `O=C(NCCc1ccc(Cl)cc1)Nc1cccc(Cl)c1`: the AC50 is 14.1 µM (active).
Still for that read-out and setting: then `Cc1ccccc1Oc1ccc(-c2nc(N)nc(N)n2)cc1`, with “inactive”.

The values above are taken from PubChem BioAssay AID1851 (National Center for Advancing Translational Sciences (NCATS), 2009).
